Source: PubChem BioAssay (NCATS)
Results filed as inconclusive are left out. Calls of active or inactive are those of the source. Calls come from the whole dose curve; as a rule, active = well fitted curve in the direction sought with a large enough effect; inconclusive = small, poorly fitted or top-dose-only effect, or another doubt; inactive = no such curve, though single readings can be large; an effect the other way counts as inactive or inconclusive.

How the values were obtained:
NIH3T3 [1] = test: Cytotoxic Profiling of Annotated Libraries Using Quantitative High-Throughput Screening (AID 1296008); conditions: Five cell lines viability, CellTiter-Glo ATP luminescence, 48-72 h; stronger effect = lower value; note: nearly all actives have a fitted effect of over 60% in size
Procedure, shortened: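 Cytotoxicity was measured as CellTiter-Glo ATP luminescence, read after 10 min at room temperature. Compound treatment of the cells lasted 48 or 72 hr at 37 degrees Celsius in a qHTS format.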

HACAT = test: qHTS assay to identify novel small-molecules to repurpose for Merkel cell carcinoma treatment (AID 1296009); conditions: MCC and control cell lines, CellTiter-Glo viability, 72 h; at 44.8 µM (top of the series) unless noted; note: nearly all actives have a fitted effect of over 60% in size
Procedure, shortened: (§1)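 After compound transfer in DMSO, plates were kept 72 hr at 37 degree celsius. Luminescent ATP signal from CellTiter-Glo served as viability measure, normalized against DMSO and no-cell controls.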

MCC-13 = test: as above; conditions: MCC and control cell lines, CellTiter-Glo viability, 72 h; series mostly up to 46 µM
Procedure, shortened: as §1

MCC-26 = test: as above; conditions: MCC and control cell lines, CellTiter-Glo viability, 72 h; series mostly up to 46 µM
Procedure, shortened: as §1

MKL-1 = test: as above; conditions: MCC and control cell lines, CellTiter-Glo viability, 72 h; series mostly up to 46 µM
Procedure, shortened: as §1

MKL-2 = test: as above; conditions: MCC and control cell lines, CellTiter-Glo viability, 72 h; series mostly up to 46 µM
Procedure, shortened: as §1

NIH3T3 [2] = test: as above; conditions: MCC and control cell lines, CellTiter-Glo viability, 72 h; at 44.8 µM (top of the series) unless noted
Procedure, shortened: as §1

UISO = test: as above; conditions: MCC and control cell lines, CellTiter-Glo viability, 72 h; series mostly up to 46 µM
Procedure, shortened: as §1

WaGa = test: as above; conditions: MCC and control cell lines, CellTiter-Glo viability, 72 h; series mostly up to 46 µM
Procedure, shortened: as §1

C33A = test: Primary qHTS to identify gynecologic anti-cancer compounds using libraries of approved drugs and bioactive compounds (AID 1345084); conditions: Gynecologic cancer cell panel viability, ATPlite luminescence, 48 h; series mostly up to 57.5 µM; note: nearly all actives have a fitted effect of over 55% in size
Procedure, shortened: (§2)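 Cytotoxicity screen measuring ATP content by luciferase luminescence. Each compound is applied at five concentrations for 48 h at 37 C with 5% CO2.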

CAOV3 = test: as above; conditions: Gynecologic cancer cell panel viability, ATPlite luminescence, 48 h; series mostly up to 57.5 µM
Procedure, shortened: as §2

CASKI = test: as above; conditions: Gynecologic cancer cell panel viability, ATPlite luminescence, 48 h; series mostly up to 57.5 µM
Procedure, shortened: as §2

Es-2 = test: as above; conditions: Gynecologic cancer cell panel viability, ATPlite luminescence, 48 h; series mostly up to 57.5 µM
Procedure, shortened: as §2

HeLa = test: as above; conditions: Gynecologic cancer cell panel viability, ATPlite luminescence, 48 h; series mostly up to 57.5 µM
Procedure, shortened: as §2

Hek293T [3] = test: as above; conditions: Gynecologic cancer cell panel viability, ATPlite luminescence, 48 h, control line for the selectivity index; series mostly up to 57.5 µM
Procedure, shortened: as §2

JEG-3 = test: as above; conditions: Gynecologic cancer cell panel viability, ATPlite luminescence, 48 h; series mostly up to 57.5 µM
Procedure, shortened: as §2

OV90 = test: as above; conditions: Gynecologic cancer cell panel viability, ATPlite luminescence, 48 h; series mostly up to 57.5 µM
Procedure, shortened: as §2

PA-1 = test: as above; conditions: Gynecologic cancer cell panel viability, ATPlite luminescence, 48 h; series mostly up to 57.5 µM
Procedure, shortened: as §2

SKOV3 = test: as above; conditions: Gynecologic cancer cell panel viability, ATPlite luminescence, 48 h; series mostly up to 57.5 µM
Procedure, shortened: as §2

HEK293T [4] = test: qHTS assay to identify novel small-molecules to repurpose for Merkel cell carcinoma treatment (AID 1296009); conditions: MCC and control cell lines, CellTiter-Glo viability, 72 h; at 44.8 µM (top of the series) unless noted; note: nearly all actives have a fitted effect of over 60% in size
Procedure, shortened: as §1
% is set by controls: 0 for no effect and ±100 for the full control effect.

Cc1c(NC(C)C)c(=O)n(-c2ccccc2)n1C
inactive: outcome (NIH3T3 [1]) | outcome (HACAT) | outcome (MCC-13) | outcome (MCC-26) | outcome (MKL-1) | outcome (MKL-2) | outcome (NIH3T3 [2]) | outcome (UISO) | outcome (WaGa) | outcome (C33A) | outcome (CAOV3) | outcome (CASKI) | outcome (Es-2) | outcome (HeLa) | outcome (Hek293T [3]) | outcome (JEG-3) | Potency (OV90) | outcome (PA-1)

CC(C)c1cc2c(cc1S(=O)(=O)O)[C@@]1(C)CCC[C@@](C)(C(=O)O)[C@@H]1CC2
inactive: outcome (NIH3T3 [1]) | outcome (HACAT) | outcome (MCC-13) | outcome (MCC-26) | outcome (MKL-1) | outcome (MKL-2) | outcome (NIH3T3 [2]) | outcome (UISO) | outcome (WaGa) | outcome (C33A) | outcome (CAOV3) | outcome (CASKI) | outcome (Es-2) | outcome (HeLa) | outcome (Hek293T [3]) | outcome (JEG-3) | Potency (OV90) | outcome (PA-1) | outcome (SKOV3)

FC(F)(F)C(Cl)Br (stereo not given)
inactive: outcome (NIH3T3 [1]) | outcome (HACAT) | outcome (MCC-13) | outcome (MCC-26) | outcome (MKL-1) | outcome (MKL-2) | outcome (NIH3T3 [2]) | outcome (UISO) | outcome (WaGa) | outcome (C33A) | outcome (CAOV3) | outcome (CASKI) | outcome (Es-2) | outcome (HeLa) | outcome (Hek293T [3]) | outcome (JEG-3) | Potency (OV90) | outcome (PA-1) | outcome (SKOV3)

COc1nccnc1NS(=O)(=O)c1ccc(N)cc1
inactive: outcome (NIH3T3 [1]) | outcome (HACAT) | outcome (MCC-13) | outcome (MCC-26) | outcome (MKL-1) | outcome (MKL-2) | outcome (NIH3T3 [2]) | outcome (UISO) | outcome (WaGa) | outcome (C33A) | outcome (CAOV3) | outcome (CASKI) | outcome (Es-2) | outcome (HeLa) | outcome (Hek293T [3]) | outcome (JEG-3) | Potency (OV90) | outcome (PA-1) | outcome (SKOV3)

Cc1cc(O)cc(C)c1Cl
inactive: max response (NIH3T3 [1]) 1.17% | outcome (HACAT) | outcome (HEK293T [4]) | outcome (MCC-13) | outcome (MCC-26) | outcome (MKL-1) | outcome (MKL-2) | outcome (UISO) | outcome (WaGa) | outcome (C33A) | outcome (CAOV3) | outcome (CASKI) | outcome (Es-2) | outcome (HeLa) | outcome (Hek293T [3]) | outcome (JEG-3) | outcome (PA-1) | outcome (SKOV3)

CC(C)NC[C@@H](O)COc1ccc(CC(N)=O)cc1
inactive: max response (NIH3T3 [1]) -2.96% | outcome (HACAT) | outcome (HEK293T [4]) | outcome (MCC-13) | outcome (MCC-26) | outcome (MKL-1) | outcome (MKL-2) | outcome (UISO) | outcome (WaGa) | outcome (C33A) | outcome (CASKI) | outcome (Es-2) | outcome (HeLa) | outcome (Hek293T [3]) | outcome (JEG-3) | Potency (OV90) | outcome (PA-1)

N[C@@H](Cc1ccc(O)cc1)C(=O)O
inactive: outcome (NIH3T3 [1]) | outcome (HACAT) inactive [at 9.27 µM] | activity change, negative = cytotoxicity (MCC-13) 12.1% [at 9.22 µM] | activity change, negative = cytotoxicity (MCC-26) 4.77% [at 9.22 µM] | activity change, negative = cytotoxicity (MKL-1) 3.97% [at 9.22 µM] | activity change, negative = cytotoxicity (MKL-2) -20.6% [at 9.22 µM] | outcome (NIH3T3 [2]) inactive [at 9.27 µM] | activity change, negative = cytotoxicity (UISO) 19.3% [at 9.22 µM] | activity change, negative = cytotoxicity (WaGa) -2.96% [at 9.22 µM] | activity change, negative = cytotoxicity (C33A) 3.53% [at 11.6 µM] | activity change, negative = cytotoxicity (CAOV3) -13.2% [at 11.6 µM] | activity change, negative = cytotoxicity (CASKI) 0.958% [at 11.6 µM] | activity change, negative = cytotoxicity (Es-2) -4.06% [at 11.6 µM] | activity change, negative = cytotoxicity (HeLa) 11.2% [at 11.6 µM] | activity change, negative = cytotoxicity (Hek293T [3]) 11.5% [at 11.6 µM] | activity change, negative = cytotoxicity (JEG-3) 4.09% [at 11.6 µM] | activity change, negative = cytotoxicity (OV90) 9.24% [at 11.6 µM] | activity change, negative = cytotoxicity (PA-1) 1.05% [at 11.6 µM] | activity change, negative = cytotoxicity (SKOV3) -0.073% [at 11.6 µM]

CC(=O)OCC(COC(C)=O)OC(C)=O
inactive: outcome (NIH3T3 [1]) | outcome (HACAT) | outcome (MCC-13) | outcome (MCC-26) | outcome (MKL-1) | outcome (MKL-2) | outcome (NIH3T3 [2]) | outcome (UISO) | outcome (WaGa) | outcome (C33A) | outcome (CAOV3) | outcome (CASKI) | outcome (Es-2) | outcome (HeLa) | outcome (Hek293T [3]) | outcome (JEG-3) | Potency (OV90) | outcome (PA-1) | outcome (SKOV3)

O=C(O)Cn1c(C(=O)Nc2nc(-c3ccccc3Cl)cs2)cc2ccccc21
inactive: outcome (NIH3T3 [1]) | outcome (HACAT) | outcome (MCC-13) | outcome (MCC-26) | outcome (MKL-1) | outcome (MKL-2) | outcome (NIH3T3 [2]) | outcome (UISO) | outcome (WaGa) | outcome (C33A) | outcome (CAOV3) | outcome (CASKI) | outcome (Es-2) | outcome (HeLa) | outcome (Hek293T [3]) | outcome (JEG-3) | Potency (OV90) | outcome (PA-1)

Nc1ncnc2c1ncn2[C@@H]1O[C@H](COP(=O)(O)O)[C@@H](O)[C@H]1O
inactive: max response (NIH3T3 [1]) 4.32% | outcome (HACAT) | outcome (HEK293T [4]) | outcome (MCC-13) | outcome (MCC-26) | outcome (MKL-1) | outcome (MKL-2) | outcome (UISO) | outcome (WaGa) | outcome (C33A) | outcome (CAOV3) | outcome (CASKI) | outcome (Es-2) | outcome (HeLa) | outcome (Hek293T [3]) | outcome (JEG-3) | Potency (OV90) | outcome (PA-1)

CC(C)=CCC[C@@](C)(O)[C@H]1CC=C(C)CC1
inactive: max response (NIH3T3 [1]) -5.4% | outcome (HACAT) | outcome (HEK293T [4]) | outcome (MCC-13) | outcome (MCC-26) | outcome (MKL-1) | outcome (MKL-2) | outcome (UISO) | outcome (WaGa) | outcome (C33A) | outcome (CAOV3) | outcome (CASKI) | outcome (Es-2) | outcome (Hek293T [3]) | outcome (JEG-3) | Potency (OV90) | outcome (PA-1) | outcome (SKOV3)

CCOC(=O)[C@H](CCc1ccccc1)N[C@@H](C)C(=O)N1CCC[C@H]1C(=O)O
inactive: outcome (NIH3T3 [1]) | outcome (HACAT) | outcome (MCC-13) | outcome (MCC-26) | outcome (MKL-1) | outcome (MKL-2) | outcome (NIH3T3 [2]) | outcome (UISO) | outcome (WaGa) | outcome (C33A) | outcome (CAOV3) | outcome (CASKI) | outcome (Es-2) | outcome (HeLa) | outcome (Hek293T [3]) | outcome (JEG-3) | Potency (OV90) | outcome (PA-1) | outcome (SKOV3)

CN1C(=O)CC(c2ccccc2)C1=O (stereo not given)
inactive: outcome (NIH3T3 [1]) | outcome (HACAT) | outcome (MCC-13) | outcome (MCC-26) | outcome (MKL-1) | outcome (MKL-2) | outcome (NIH3T3 [2]) | outcome (UISO) | outcome (WaGa) | outcome (C33A) | outcome (CAOV3) | outcome (CASKI) | outcome (Es-2) | outcome (HeLa) | outcome (Hek293T [3]) | outcome (JEG-3) | Potency (OV90) | outcome (PA-1) | outcome (SKOV3)

CC(CSC(=O)c1ccccc1)C(=O)N1C[C@@H](Sc2ccccc2)C[C@H]1C(=O)O (stereo not given in full)
inactive: max response (NIH3T3 [1]) -0.681% | outcome (HACAT) inactive [at 17.4 µM] | outcome (HEK293T [4]) inactive [at 17.4 µM] | outcome (MCC-13) | outcome (MKL-1) | outcome (MKL-2) | outcome (UISO) | outcome (WaGa) | outcome (C33A) | outcome (CASKI) | outcome (Es-2) | outcome (HeLa) | outcome (Hek293T [3]) | outcome (JEG-3) | outcome (PA-1)
